Among the test systems are SK-MEL-2 melanoma; EKVX NSCLC; UO-31 renal; TK-10 renal; ACHN renal; CAKI-1 renal; A498 renal; CCRF-CEM leukemia; MOLT-4 leukemia; SR leukemia; RPMI-8226 leukemia; OVCAR-8 ovarian; OVCAR-5 ovarian; OVCAR-4 ovarian; SK-OV-3 ovarian; IGROV1 ovarian; OVCAR-3 ovarian; HS 578T breast; NCI/ADR-RES ovarian.
What all share (experiment): NCI-60 one-dose screen, 48 h (100 = growth as untreated, 0 = no growth, -100 = all killed)
Common to all, as to settings: 10 µM unless noted

The structures appear in SMILES notation. Compounds without any hit were thinned out: in the full panel of roughly 83,000, 20% have a hit.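 Testing used 96-well plates and a 48-hour single-concentration exposure. Example: -40 means 40% of the starting cells died.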 Values without a mark were called inactive. Activity calls are given as the source filed them. The calls were made as follows: active = growth percent below 10; inactive = the rest.

On to `O=C(Nc1ccccc1Cl)c1ccc(NC2=C(Cl)C(=O)N(C3CCCCC3)C2=O)cc1`, for which the growth was 104% [30 µM] with SK-MEL-2 melanoma; 98.5% [30 µM] in the assay with EKVX NSCLC; 75.8% [30 µM] with UO-31 renal; 88.5% [30 µM] with TK-10 renal; 78.9% [30 µM] in the assay on ACHN renal; 20.5% [30 µM] in the assay on CAKI-1 renal. The growth with A498 renal is 123% [30 µM]; with CCRF-CEM leukemia, 39.6% [30 µM]; with MOLT-4 leukemia, 40.8% [30 µM]; in the assay with SR leukemia, -22.2% [30 µM] (active); with RPMI-8226 leukemia it was 23.6% [30 µM]; in the assay with OVCAR-8 ovarian, 28.9% [30 µM]. Also, the growth is 109% [30 µM] in the assay on OVCAR-5 ovarian; 68.9% [30 µM] with OVCAR-4 ovarian; 109% [30 µM] with SK-OV-3 ovarian; 78.2% [30 µM] in the assay on IGROV1 ovarian; 15.9% [30 µM] in the assay on OVCAR-3 ovarian; -0.344% [30 µM] (active) in the assay on HS 578T breast. In addition, in the assay on NCI/ADR-RES ovarian, the growth is 78.4% [30 µM].

For the compound `COc1cc2c(cc1O)CC[C@@H]1[C@@H]2CC[C@]2(C)[C@@H](OCCCN(C)C)CC[C@@H]12`, the growth with SK-MEL-2 melanoma was -85.9% (active); in the assay on EKVX NSCLC it was 0.0282% (active); with UO-31 renal, -79.6% (active); with TK-10 renal it was -6.67% (active); in the assay on ACHN renal, -62.8% (active); in the assay with CAKI-1 renal it was 10.9%. Further, the growth is -53.6% (active) in the assay on A498 renal; -7.19% (active) in the assay on CCRF-CEM leukemia; -21.1% (active) with MOLT-4 leukemia; -36.2% (active) in the assay with SR leukemia; -32.9% (active) in the assay on RPMI-8226 leukemia; -34.2% (active) in the assay with OVCAR-8 ovarian. Moreover, the growth in the assay with OVCAR-5 ovarian was 2.83% (active); in the assay with OVCAR-4 ovarian, -15% (active); in the assay with SK-OV-3 ovarian, -59.1% (active); with IGROV1 ovarian, -35.2% (active); in the assay on OVCAR-3 ovarian, -55.5% (active); with HS 578T breast, -38.2% (active). In addition, in the assay on NCI/ADR-RES ovarian, the growth was -23.4% (active).

`COc1ccc(-c2nc(SCC(=O)Nc3ccc(C(=O)/C=C/c4ccc(Cl)cc4)cc3)[nH]c(=O)c2C#N)cc1`: the growth is 100% with SK-MEL-2 melanoma; 95.7% with EKVX NSCLC; 89.1% with UO-31 renal; 102% in the assay on TK-10 renal; 98.9% in the assay on ACHN renal; 82.8% in the assay with CAKI-1 renal. For the same compound, the growth was 101% in the assay on A498 renal; 94.2% with CCRF-CEM leukemia; 84.4% with MOLT-4 leukemia; 72.3% in the assay with SR leukemia; 98.3% in the assay on RPMI-8226 leukemia; 106% in the assay with OVCAR-8 ovarian. Moreover, the growth in the assay with OVCAR-5 ovarian was 109%; in the assay with OVCAR-4 ovarian, 99.8%; in the assay on SK-OV-3 ovarian, 96.2%; in the assay with IGROV1 ovarian, 111%; in the assay on OVCAR-3 ovarian, 101%; in the assay on HS 578T breast, 81.3%. Further, in the assay with NCI/ADR-RES ovarian, the growth is 102%.

Consider `COc1ccc(CN2c3ccccc3Oc3ccccc32)cc1F`, for which the growth was 10% in the assay with SK-MEL-2 melanoma; 60.7% in the assay with EKVX NSCLC; 53.3% in the assay with UO-31 renal; 74.2% with TK-10 renal; 81% in the assay on ACHN renal; 59.3% with CAKI-1 renal. Further, the growth is 54.3% in the assay with A498 renal; 66.7% in the assay on CCRF-CEM leukemia; 42% in the assay with MOLT-4 leukemia; 27.1% with SR leukemia; 61.5% with RPMI-8226 leukemia; 64.5% in the assay on OVCAR-8 ovarian. The growth in the assay with OVCAR-5 ovarian is 86.7%; with OVCAR-4 ovarian it was 71.7%; with SK-OV-3 ovarian, 46.5%; in the assay with IGROV1 ovarian, 52.1%; in the assay on OVCAR-3 ovarian, 43.1%; in the assay with HS 578T breast, 62.3%. For the same compound, in the assay on NCI/ADR-RES ovarian, the growth is 41.5%.

As for `CC/C=C\C[C@H](O)C/C=C1/C(=O)C=C[C@@]1(C)C/C=C\CCCC(=O)OC`, the growth in the assay on SK-MEL-2 melanoma was 103%; in the assay on EKVX NSCLC, 104%; in the assay with UO-31 renal, 92.1%; in the assay with TK-10 renal, 95.9%; in the assay with ACHN renal it was 101%; with CAKI-1 renal, 96.9%. The growth with A498 renal was 97.3%; in the assay with CCRF-CEM leukemia, 108%; in the assay on MOLT-4 leukemia, 94.4%; in the assay with SR leukemia, 103%; with RPMI-8226 leukemia it was 103%; with OVCAR-8 ovarian, 97.8%. Further, the growth with OVCAR-5 ovarian was 99.8%; with OVCAR-4 ovarian, 101%; in the assay on SK-OV-3 ovarian, 112%; in the assay with IGROV1 ovarian, 109%; in the assay with OVCAR-3 ovarian, 114%; in the assay with HS 578T breast, 103%. Also, in the assay on NCI/ADR-RES ovarian, the growth was 94.8%.

Regarding `CCCCC[C@H]1C/C=C2/C(=O)C=C[C@@H]2C/C=C\CCCC(=O)O1`, the growth with SK-MEL-2 melanoma is -75.9% (active); in the assay with EKVX NSCLC, -18% (active); in the assay on UO-31 renal it was -96.5% (active); with TK-10 renal, -59.4% (active); with ACHN renal, -91% (active); with CAKI-1 renal, 8.56% (active). Moreover, the growth in the assay with A498 renal was -61.1% (active); in the assay on CCRF-CEM leukemia, -0.835% (active); in the assay on MOLT-4 leukemia it was -3.81% (active); in the assay with SR leukemia, -3.55% (active); in the assay with RPMI-8226 leukemia, -13.4% (active); in the assay on OVCAR-8 ovarian it was 5.97% (active). Also, the growth was -9.16% (active) with OVCAR-5 ovarian; 14.1% in the assay on OVCAR-4 ovarian; -11.6% (active) with SK-OV-3 ovarian; -42.8% (active) with IGROV1 ovarian; -58.8% (active) in the assay with OVCAR-3 ovarian; 23.3% in the assay on HS 578T breast. For the same compound, the growth in the assay with NCI/ADR-RES ovarian is 10.3%.

Take `CC(=O)OC[C@H]1O[C@H](OC(C)=O)[C@H](NC(=O)/C=C/CCl)[C@@H](OC(C)=O)[C@@H]1OC(C)=O`: the growth in the assay on SK-MEL-2 melanoma is 66.6%; in the assay with EKVX NSCLC, 94.9%; in the assay on UO-31 renal, 103%; with TK-10 renal, 75%; with ACHN renal, 77.1%; with CAKI-1 renal, 101%. Further, the growth in the assay with A498 renal was 104%; in the assay on CCRF-CEM leukemia, 24.6%; with MOLT-4 leukemia, 81.9%; with SR leukemia, 44.5%; in the assay on RPMI-8226 leukemia it was 71.7%; with OVCAR-8 ovarian, 81.6%. In addition, the growth was 84.5% with OVCAR-5 ovarian; 68.2% in the assay on OVCAR-4 ovarian; 57.2% in the assay on SK-OV-3 ovarian; 93.9% in the assay with IGROV1 ovarian; 30.6% with OVCAR-3 ovarian; 92% in the assay with HS 578T breast. For the same compound, the growth with NCI/ADR-RES ovarian was 90.7%.

Take `CCOc1ccc(C(C)=O)cc1NC(=O)c1cccc(-c2nnn(CC)n2)c1`: the growth in the assay on SK-MEL-2 melanoma was -5.73% (active); with EKVX NSCLC it was 54.5%; in the assay with UO-31 renal, 38.4%; with TK-10 renal, 64.4%; in the assay on ACHN renal it was 50.8%; with CAKI-1 renal it was 33.1%. For the same compound, the growth is -6.01% (active) with A498 renal; 11.9% in the assay on CCRF-CEM leukemia; 27.8% in the assay on MOLT-4 leukemia; 10.2% in the assay on SR leukemia; 22.4% with RPMI-8226 leukemia; 34.2% with OVCAR-8 ovarian. Also, the growth with OVCAR-5 ovarian was 66.5%; in the assay with OVCAR-4 ovarian it was 48%; with SK-OV-3 ovarian, 23.8%; in the assay on IGROV1 ovarian, 52.3%; in the assay on OVCAR-3 ovarian, 7.08% (active); in the assay on HS 578T breast it was 25.4%. In the assay with NCI/ADR-RES ovarian, the growth was 25.2%.

(Values after PubChem BioAssay (NCI).)
